For seven molecules, AC50 and outcome results are on record in PubChem BioAssay (EPA / NIEHS).

“And” between values parts separate entries of the source, which are not always exact repeats. Equal entries are not always repeated. Inconclusive results are not listed. Where a structure was tested more than once in an assay, its records may differ in their call. The source made the active and inactive calls. How the source made its calls, unless noted: active means hit-call score of the fitted dose curve at least 0.9, where 1 is the maximum; inactive means score below 0.9.

Test [1] can be described thus: ATG_NRF2_ARE_CIS: Attagene CIS-FACTORIAL HepG2 Assay for human Nuclear Factor Erythroid 2 Related Factor 2 (NFR2) response to Antioxidant Response Elements (ARE) (AID 2282992).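 Further: reporter mRNA level measured by RT-PCR and capillary electrophoresis fluorescence.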 The settings on record: HepG2 Attagene ARE/NRF2 reporter, transcription factor activity; actives raise or lower the signal. A digest of the protocol:
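HepG2 cells transiently transfected with multiplexed cis-element reporter constructs, 24 h after chemical dosing; reporter mRNA quantified by RT-PCR, fluorescent primer extension, HpaI digestion and capillary electrophoresis. Bidirectional fit relative to DMSO.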

The nature of test [2]: ATG_Oct_MLP_CIS: Attagene CIS-FACTORIAL HepG2 Assay for human Octamer-Binding Transcription Factor (Oct) (AID 2282993). Conditions: HepG2 Attagene cis-factorial Oct reporter, mRNA; actives raise or lower the signal. A digest of the protocol:
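Read-out: reporter mRNA via RT-PCR plus capillary electrophoresis of 6-FAM-labelled fragments. Transiently transfected HepG2, 24 h exposure, endogenous TF activity on cis elements. Gain or loss of signal fitted relative to DMSO.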

For test [3], the target named is Cellular tumor antigen p53 (Homo sapiens) (UniProt P04637). The test can be described thus: ATG_p53_CIS: Attagene CIS-FACTORIAL HepG2 Assay for human p53 Transcription Factor (AID 2282994). Conditions: HepG2 p53 cis-element reporter, Attagene mRNA; actives raise or lower the signal. A digest of the protocol: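 HepG2 cells transiently transfected with cis-regulated multiple reporter transcription units, dosed 24 h. Reporter mRNA measured by RT-PCR, 6-FAM primer extension, HpaI digestion and capillary electrophoresis; bidirectional fit relative to DMSO.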
Cellular tumor antigen p53 (Homo sapiens), sequence (P04637 whole entry, looked up): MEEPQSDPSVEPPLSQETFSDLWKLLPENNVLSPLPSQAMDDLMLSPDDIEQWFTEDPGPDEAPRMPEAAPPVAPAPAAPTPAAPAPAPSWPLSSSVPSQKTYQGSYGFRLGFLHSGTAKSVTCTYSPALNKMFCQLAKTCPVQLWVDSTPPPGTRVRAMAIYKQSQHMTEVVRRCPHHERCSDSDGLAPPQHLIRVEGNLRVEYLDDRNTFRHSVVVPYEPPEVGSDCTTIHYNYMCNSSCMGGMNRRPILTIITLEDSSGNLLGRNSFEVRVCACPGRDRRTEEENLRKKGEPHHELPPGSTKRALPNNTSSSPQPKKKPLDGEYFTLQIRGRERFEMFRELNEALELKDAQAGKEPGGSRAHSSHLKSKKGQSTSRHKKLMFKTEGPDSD

Test [4] is described as follows: BSK_3C_TissueFactor: BioMAP Diversity Plus: 3C Assay for Tissue Factor Biomarker Activity (AID 2282997). Conditions: BioMAP 3C HUVEC, tissue factor biomarker readout; actives raise or lower the signal. A digest of the protocol:
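Human vascular primary cells (umbilical vein endothelium) received test chemical; Tissue Factor was determined by ELISA at 24 h, and both gain and loss of signal versus DMSO were fitted.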

A short description of test [5]: BSK_3C_uPAR: BioMAP Diversity Plus: 3C Assay for Urokinase-type plasminogen activator receptor (uPAR) Biomarker Activity (AID 2282998). Conditions: BioMAP 3C HUVEC, uPAR biomarker ELISA; actives raise or lower the signal. The method in brief: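 HUVEC primary cells; 24 h post-dose; uPAR by ELISA; gain or loss of signal fitted bidirectionally vs DMSO baseline.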
In general terms: In an ELISA, binding on a coated surface is turned into a signal by an enzyme label.

The nature of test [6]: BSK_4H_Eotaxin3: BioMAP Diversity Plus: 4H Assay for Eotaxin 3 Biomarker Activity (AID 2283000).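 On outcome: CCL26 protein level quantified by ELISA in parallel with SRB cytotoxicity check.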 Conditions: primary human endothelial cells (HUVEC); actives raise or lower the signal. A digest of the protocol: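 Readout is Eotaxin-3 (CCL26) level by ELISA in primary human umbilical vein endothelial cells harvested 24 h after chemical exposure; activity fitted in both directions against DMSO control.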

The target of test [7] is human Peroxisome Proliferator-activated Receptor alpha (PPARa), PPARA (gene 5465) (UniProt Q07869). The test can be described thus: ATG_PPARa_TRANS: Attagene TRANS-FACTORIAL HepG2 Assay for human Peroxisome Proliferator-activated Receptor alpha (PPARa) (AID 2283001; active means hit-call score of the fitted dose curve at least 0.9, where 1 is the maximum;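 on AC50: potency for gain of reporter signal over DMSO so agonist or activator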). A digest of the protocol:
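Measures transcriptional activity of an exogenous chimeric PPARa-Gal4 protein in transiently transfected HepG2 cells after 24 h dosing. Reporter mRNA quantified via RT-PCR and capillary electrophoresis; DMSO served as negative control.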

Test [8] has as its target human Peroxisome Proliferator-activated Receptor delta (PPARd), PPARD (gene 5467) (UniProt Q03181). Put plainly: ATG_PPARd_TRANS: Attagene TRANS-FACTORIAL HepG2 Assay for human Peroxisome Proliferator-activated Receptor delta (PPARd) (AID 2283002; active means hit-call score of the fitted dose curve at least 0.9, where 1 is the maximum). A digest of the protocol:
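HepG2 cells transiently transfected with GAL4-UAS multiplexed reporter units driven by exogenous chimeric NR-GAL4 proteins; 24 h compound exposure. Reporter mRNA measured by RT-PCR, 6-FAM primer extension, HpaI digestion and capillary electrophoresis; gain of signal fitted relative to DMSO.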

Read-out in test [9]: Intercellular Adhesion Molecule 1 (ICAM1), ICAM1 (gene 3383)
Put plainly: BSK_3C_ICAM1: BioMAP Diversity Plus: 3C Assay for Intercellular Adhesion Molecule 1 (ICAM1) Biomarker Activity (AID 2283003). Conditions: primary human endothelial cells (HUVEC); actives raise or lower the signal. The method in brief: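 Human vascular endothelial primary cells, 3C conditions, 24 h treatment. ICAM-1 by ELISA.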

Test [10] in a line: BSK_3C_Proliferation: Cell Proliferation Assessment in the BioMAP Diversity Plus: 3C Assay (AID 2283006).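 On AC50: potency may reflect either rise or fall in cell number versus DMSO.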 The settings on record: primary human endothelial cells (HUVEC). A digest of the protocol:
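Proliferation of human vascular endothelial primary cells after 48 h dosing, quantified as SRB-stained protein at 560 nm relative to DMSO.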

The target of test [11] is Peroxisome proliferator-activated receptor gamma (Homo sapiens) (UniProt P37231). Put plainly: ATG_PPARg_TRANS: Attagene TRANS-FACTORIAL HepG2 Assay for human Peroxisome Proliferator-activated Receptor-gamma (PPARg) (AID 2283007; active means hit-call score of the fitted dose curve at least 0.9, where 1 is the maximum). A digest of the protocol: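 Endpoint reflects upward reporter mRNA change versus DMSO controls. Setup: transiently transfected HepG2, GAL4-UAS reporters driven by chimeric NR-Gal4, 24 h incubation, RT-PCR with capillary electrophoresis read-out.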
Peroxisome proliferator-activated receptor gamma (Homo sapiens), sequence (P37231 whole entry, looked up, the tested form may be a part): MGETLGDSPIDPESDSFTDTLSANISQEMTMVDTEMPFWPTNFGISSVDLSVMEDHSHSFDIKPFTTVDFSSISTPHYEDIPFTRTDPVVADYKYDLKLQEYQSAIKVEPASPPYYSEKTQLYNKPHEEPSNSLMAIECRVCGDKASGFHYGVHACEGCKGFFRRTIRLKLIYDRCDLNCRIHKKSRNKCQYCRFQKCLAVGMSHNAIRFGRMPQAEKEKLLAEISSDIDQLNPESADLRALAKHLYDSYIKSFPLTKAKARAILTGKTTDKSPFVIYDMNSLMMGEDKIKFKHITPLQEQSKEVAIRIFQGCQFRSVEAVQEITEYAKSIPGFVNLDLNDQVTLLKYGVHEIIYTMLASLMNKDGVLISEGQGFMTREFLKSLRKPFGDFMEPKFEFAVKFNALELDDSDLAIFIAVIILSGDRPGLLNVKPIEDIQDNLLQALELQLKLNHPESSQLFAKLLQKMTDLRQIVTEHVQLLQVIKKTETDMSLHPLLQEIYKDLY

In test [12] the target is Nuclear receptor subfamily 1 group I member 2 (Homo sapiens) (UniProt O75469). Put plainly: ATG_PXR_TRANS: Attagene TRANS-FACTORIAL HepG2 Assay for human Pregnane X Receptor (PXR) (AID 2283008; active means hit-call score of the fitted dose curve at least 0.9, where 1 is the maximum). A digest of the protocol:
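HepG2 cells transiently transfected with GAL4-UAS reporter units and PXR-Gal4 chimera, exposed 24 h. Reporter mRNA quantified by RT-PCR, fluorescent labelling, HpaI digestion and capillary electrophoresis; gain of signal vs DMSO.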

Test [13] addresses Myc proto-oncogene protein (Homo sapiens) (UniProt P01106). Put plainly: ATG_Myc_CIS: Attagene CIS-FACTORIAL HepG2 Assay for human Myelocytomatosis (Myc) Proto-Oncogene Transcription Factor (AID 2282990). The settings on record: HepG2, Attagene cis-reporter transcription factor activity; actives raise or lower the signal. The method in brief:
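Transiently transfected HepG2 cells bearing cis-promoter reporter units for endogenous transcription factors; 24 h exposure. Reporter mRNA measured by RT-PCR, 6-FAM primer extension, HpaI cut and capillary electrophoresis; bidirectional fit relative to DMSO.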

Test [14] is described as follows: ATG_NF_kB_CIS: Attagene CIS-FACTORIAL HepG2 Assay for human Nuclear Factor Kappa B (NF-kB) (AID 2282991). Conditions: HepG2 Attagene cis-factorial NF-kB reporter mRNA; actives raise or lower the signal. The method in brief:
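Endpoint from a 52-component multiplexed HepG2 reporter panel: cis-regulated transcription units transiently transfected, 24 h dosing, reporter mRNA quantified by RT-PCR and capillary electrophoresis, scored as increase or decrease against DMSO.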

Test [15] deals with Retinoic acid receptor alpha (Homo sapiens) (UniProt P10276). Put plainly: ATG_RARa_TRANS: Attagene TRANS-FACTORIAL HepG2 Assay for human Retinoic Acid Receptor alpha (RARa) (AID 2283005; active means hit-call score of the fitted dose curve at least 0.9, where 1 is the maximum). The method in brief: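 HepG2 transiently transfected with multiplex GAL4-UAS reporter units including a human RARa–GAL4 chimera; 24 h compound exposure. Reporter mRNA quantified by RT-PCR, 6-FAM labeling and capillary electrophoresis; gain of signal versus DMSO.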
Retinoic acid receptor alpha (Homo sapiens), sequence (P10276 whole entry, looked up, the tested form may be a part): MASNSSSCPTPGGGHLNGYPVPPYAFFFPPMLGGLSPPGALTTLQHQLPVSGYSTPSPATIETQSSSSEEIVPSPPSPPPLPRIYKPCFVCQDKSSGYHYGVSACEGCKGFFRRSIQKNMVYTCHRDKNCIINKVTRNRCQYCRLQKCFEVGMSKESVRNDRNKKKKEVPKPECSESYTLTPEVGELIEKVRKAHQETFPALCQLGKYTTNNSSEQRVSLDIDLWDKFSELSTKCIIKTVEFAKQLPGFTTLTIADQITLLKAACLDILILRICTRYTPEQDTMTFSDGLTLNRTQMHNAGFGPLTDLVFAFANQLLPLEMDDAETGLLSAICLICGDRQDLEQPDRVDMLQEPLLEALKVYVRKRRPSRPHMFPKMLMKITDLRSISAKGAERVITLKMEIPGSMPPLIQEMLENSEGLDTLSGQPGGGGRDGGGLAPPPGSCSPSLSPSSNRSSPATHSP

The target in test [16] is human Retinoic Acid Receptor gamma (RARg), RARG (gene 5916) (UniProt P13631). Put plainly: ATG_RARg_TRANS: Attagene TRANS-FACTORIAL HepG2 Assay for human Retinoic Acid Receptor gamma (RARg) (AID 2283009; active means hit-call score of the fitted dose curve at least 0.9, where 1 is the maximum). A digest of the protocol: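 HepG2, RARg-GAL4 TRANS system, 24 h exposure; reporter mRNA by RT-PCR + CE fluorescence; increase over DMSO.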
human Retinoic Acid Receptor gamma (RARg), RARG (gene 5916), sequence (P13631 whole entry, looked up, the tested form may be a part): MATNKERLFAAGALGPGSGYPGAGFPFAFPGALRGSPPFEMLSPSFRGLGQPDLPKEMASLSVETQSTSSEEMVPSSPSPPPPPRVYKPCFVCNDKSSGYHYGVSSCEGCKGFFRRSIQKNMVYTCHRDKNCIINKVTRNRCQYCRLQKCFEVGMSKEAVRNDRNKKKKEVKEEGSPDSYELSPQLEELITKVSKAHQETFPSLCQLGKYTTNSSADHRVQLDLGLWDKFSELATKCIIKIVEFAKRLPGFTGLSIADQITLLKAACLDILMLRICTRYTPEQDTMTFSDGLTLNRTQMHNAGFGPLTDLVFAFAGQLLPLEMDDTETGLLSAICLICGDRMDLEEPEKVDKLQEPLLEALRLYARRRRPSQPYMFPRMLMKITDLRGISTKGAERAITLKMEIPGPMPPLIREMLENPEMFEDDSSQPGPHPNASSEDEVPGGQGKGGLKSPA
For test [17], the target named is human RAR-related Orphan Receptor beta (RORb), RORB (gene 6096) (UniProt Q92753). The test can be described thus: ATG_RORb_TRANS: Attagene TRANS-FACTORIAL HepG2 Assay for human RAR-related Orphan Receptor beta (RORb) (AID 2283010; active means hit-call score of the fitted dose curve at least 0.9, where 1 is the maximum). A digest of the protocol: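 In this TRANS-format test, human HepG2 cells express chimeric NR-Gal4 fusion proteins driving GAL4-UAS reporters. After 24 h dosing, reporter transcripts are measured by fluorescent RT-PCR/capillary electrophoresis, with DMSO as negative control.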
human RAR-related Orphan Receptor beta (RORb), RORB (gene 6096), sequence (Q92753 whole entry, looked up, the tested form may be a part): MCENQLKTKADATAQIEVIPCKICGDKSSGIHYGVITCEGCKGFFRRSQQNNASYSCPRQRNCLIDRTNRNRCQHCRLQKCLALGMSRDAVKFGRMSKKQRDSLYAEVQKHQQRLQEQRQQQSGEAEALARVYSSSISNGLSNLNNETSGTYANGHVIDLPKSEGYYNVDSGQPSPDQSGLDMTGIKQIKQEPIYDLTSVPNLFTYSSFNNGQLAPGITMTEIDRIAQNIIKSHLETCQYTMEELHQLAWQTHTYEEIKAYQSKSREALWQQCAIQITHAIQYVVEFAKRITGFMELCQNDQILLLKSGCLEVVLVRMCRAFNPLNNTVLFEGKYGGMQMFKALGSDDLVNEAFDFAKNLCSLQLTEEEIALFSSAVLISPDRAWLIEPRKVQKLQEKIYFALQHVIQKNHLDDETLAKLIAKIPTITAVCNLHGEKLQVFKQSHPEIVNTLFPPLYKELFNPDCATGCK

The target in test [18] is human Retinoic Acid Receptor beta (RARb), RARB (gene 5915) (UniProt P10826). Put plainly: ATG_RARb_TRANS: Attagene TRANS-FACTORIAL HepG2 Assay for human Retinoic Acid Receptor beta (AID 2283004; active means hit-call score of the fitted dose curve at least 0.9, where 1 is the maximum). The method in brief:
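Readout is reporter mRNA induction: RNA reverse-transcribed, PCR-amplified, FAM-labelled, HpaI-cut and resolved by capillary electrophoresis. Transiently transfected HepG2 cells carrying exogenous NR–Gal4 chimeras were dosed for 24 h; activity fitted upward relative to DMSO.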

human Peroxisome Proliferator-activated Receptor delta (PPARd), PPARD (gene 5467), sequence (Q03181 whole entry, looked up, the tested form may be a part): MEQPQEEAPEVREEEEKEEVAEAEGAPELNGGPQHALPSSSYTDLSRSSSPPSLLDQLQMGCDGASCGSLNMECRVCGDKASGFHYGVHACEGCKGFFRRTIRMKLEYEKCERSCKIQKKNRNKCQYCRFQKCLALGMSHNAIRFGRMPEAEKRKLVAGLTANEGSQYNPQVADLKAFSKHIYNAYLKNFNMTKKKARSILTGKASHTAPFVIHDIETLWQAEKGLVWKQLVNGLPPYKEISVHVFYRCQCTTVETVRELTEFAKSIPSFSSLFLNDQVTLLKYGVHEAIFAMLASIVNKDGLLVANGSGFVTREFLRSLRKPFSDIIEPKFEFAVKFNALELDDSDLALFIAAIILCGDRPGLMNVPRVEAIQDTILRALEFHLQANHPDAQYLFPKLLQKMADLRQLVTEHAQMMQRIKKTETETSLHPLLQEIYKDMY
human Peroxisome Proliferator-activated Receptor alpha (PPARa), PPARA (gene 5465), sequence (Q07869 whole entry, looked up, the tested form may be a part): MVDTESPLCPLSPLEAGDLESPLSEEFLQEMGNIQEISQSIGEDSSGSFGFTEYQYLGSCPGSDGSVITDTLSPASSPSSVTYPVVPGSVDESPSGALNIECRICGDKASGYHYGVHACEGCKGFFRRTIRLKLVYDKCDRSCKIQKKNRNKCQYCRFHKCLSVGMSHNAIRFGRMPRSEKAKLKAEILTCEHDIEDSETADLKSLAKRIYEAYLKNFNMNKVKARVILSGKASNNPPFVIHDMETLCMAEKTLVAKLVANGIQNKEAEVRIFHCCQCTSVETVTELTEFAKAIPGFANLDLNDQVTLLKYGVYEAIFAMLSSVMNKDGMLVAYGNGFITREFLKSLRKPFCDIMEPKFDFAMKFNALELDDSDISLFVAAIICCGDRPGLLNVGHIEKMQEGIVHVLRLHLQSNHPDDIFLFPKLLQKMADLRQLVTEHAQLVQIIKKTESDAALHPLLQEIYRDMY
Myc proto-oncogene protein (Homo sapiens), sequence (P01106 whole entry, looked up): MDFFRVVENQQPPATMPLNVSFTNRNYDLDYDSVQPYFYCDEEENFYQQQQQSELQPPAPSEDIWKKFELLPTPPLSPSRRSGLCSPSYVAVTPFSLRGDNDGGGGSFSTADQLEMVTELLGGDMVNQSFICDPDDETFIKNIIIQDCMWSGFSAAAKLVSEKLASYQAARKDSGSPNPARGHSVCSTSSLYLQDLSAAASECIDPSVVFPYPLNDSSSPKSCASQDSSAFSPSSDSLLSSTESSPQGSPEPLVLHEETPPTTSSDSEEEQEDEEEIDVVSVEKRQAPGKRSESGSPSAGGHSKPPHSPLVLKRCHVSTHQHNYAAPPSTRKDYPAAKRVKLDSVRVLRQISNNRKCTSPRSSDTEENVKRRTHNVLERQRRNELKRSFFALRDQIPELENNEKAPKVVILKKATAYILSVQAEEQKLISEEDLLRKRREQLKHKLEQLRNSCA
Nuclear receptor subfamily 1 group I member 2 (Homo sapiens), sequence (O75469 whole entry, looked up, the tested form may be a part): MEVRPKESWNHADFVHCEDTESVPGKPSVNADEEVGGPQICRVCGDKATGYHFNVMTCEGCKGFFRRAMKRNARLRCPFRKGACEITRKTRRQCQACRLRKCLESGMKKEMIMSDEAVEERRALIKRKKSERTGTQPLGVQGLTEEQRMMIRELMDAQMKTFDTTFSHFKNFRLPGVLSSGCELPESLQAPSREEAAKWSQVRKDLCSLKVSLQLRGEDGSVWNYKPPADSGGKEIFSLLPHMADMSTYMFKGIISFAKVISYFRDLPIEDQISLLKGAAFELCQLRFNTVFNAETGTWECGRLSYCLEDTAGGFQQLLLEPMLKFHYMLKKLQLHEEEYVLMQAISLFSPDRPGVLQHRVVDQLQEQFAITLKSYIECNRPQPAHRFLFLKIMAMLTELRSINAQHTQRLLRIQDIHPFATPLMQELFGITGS
human Retinoic Acid Receptor beta (RARb), RARB (gene 5915), sequence (P10826 whole entry, looked up, the tested form may be a part): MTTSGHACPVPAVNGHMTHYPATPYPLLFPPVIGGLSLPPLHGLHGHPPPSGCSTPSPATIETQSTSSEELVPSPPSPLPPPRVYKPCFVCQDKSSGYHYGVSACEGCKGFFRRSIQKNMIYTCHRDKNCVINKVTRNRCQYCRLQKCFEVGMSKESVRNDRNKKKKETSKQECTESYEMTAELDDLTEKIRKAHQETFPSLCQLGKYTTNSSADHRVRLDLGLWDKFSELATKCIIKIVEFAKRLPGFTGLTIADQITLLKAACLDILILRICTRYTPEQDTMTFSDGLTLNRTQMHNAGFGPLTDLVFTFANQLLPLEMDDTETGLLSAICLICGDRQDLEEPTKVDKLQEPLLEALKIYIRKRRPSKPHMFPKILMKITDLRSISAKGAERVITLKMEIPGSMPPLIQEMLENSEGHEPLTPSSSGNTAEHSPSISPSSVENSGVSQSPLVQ

One may read the AC50 as the concentration giving half of the maximal activity seen. With `Oc1ccc(Cc2ccccc2O)cc1`, the AC50 in test [1] was 81 µM (active); in test [6], 149 nM (active); in [10], 15.9 µM (active). For the same molecule, the molecule was classed as inactive in test [2], in test [3], in [4], in test [5], in test [6] and in [7]. Besides, the molecule was classed as inactive in test [8], in test [9], in [10], in test [11] and in test [12].

As for `O=C(CC(=O)C(F)(F)C(F)(F)C(F)(F)F)c1cccs1`, the molecule was classed as inactive in test [13], in test [14], in test [2], in test [3], in test [8] and in test [15]. In addition, the molecule was called inactive in [12], in test [16] and in [17]. Besides, the AC50 is 9.28 µM (active) in [2]; 29.2 µM (active) and 35.5 µM (active) in test [4]; 46.7 µM (active) and 30 µM (active) in test [5]; 34.6 µM (active) and 39.1 µM (active) in test [6]; 13.3 µM (active) and 14.1 µM (active) in test [7]; 46.2 µM (active) and 50 µM (active) in [9]. In addition, the AC50 in test [10] was 15.1 µM (active) and 16.5 µM (active); in [11] it was 5.3 µM (active) and 10.5 µM (active); in test [12], 13.9 µM (active).

In the case of `Oc1c(Cl)cc(Cl)cc1Sc1cc(Cl)cc(Cl)c1O`, the molecule was called inactive in test [13], in test [3], in test [8], in test [16] and in [17]. Also, the AC50 was 3 µM (active) in test [1]; 3.57 µM (active) in test [2]; 22.2 µM (active) and 21 µM (active) in [4]; 3.97 µM (active) and 7.82 µM (active) in [5]; 22.2 µM (active) and 18.5 µM (active) in test [6]; 11.1 µM (active) in [7]. In addition, the AC50 in [9] was 33.5 µM (active) and 34.8 µM (active); in test [10] it was 5.56 µM (active) and 4.63 µM (active); in test [11], 2.69 µM (active); in [12], 1.9 µM (active).

For `CCC(=O)C=Cc1ccc(OC)cc1`, the AC50 was 100 µM (active) in test [14] and 24.6 µM (active) in [11]. Further, the outcome in test [2], in [3], in test [8] and in [12] was inactive.

In the case of `Cc1cc(C(=C2C=CC(=Nc3ccc(S(=O)(=O)O)cc3)C=C2)c2ccc(Nc3ccc(S(=O)(=O)O)cc3)cc2)cc(S(=O)(=O)O)c1N`, the result in test [13], in test [2], in [3], in test [7], in test [8] and in test [11] was inactive. For the same molecule, the molecule was called inactive in [12] and in [17].

Consider `O=C(NCc1ncc(C(F)(F)F)cc1Cl)c1c(Cl)cccc1Cl`, for which the AC50 in test [1] is 1.97 µM (active); in test [11], 13.7 µM (active); in test [12], 0.675 µM (active). The molecule was called inactive in [2], in [3], in test [4], in [5], in test [6] and in [7]. Further, the call in [8], in test [9], in [18], in test [15], in test [10] and in test [16] was inactive.

Turning to `O=c1cc(-c2ccccc2)oc2ccc3ccccc3c12`, the molecule was classed as inactive in test [14], in test [2], in test [3], in [8], in test [11] and in [12]. For the same molecule, the outcome in [17] was inactive. The AC50 in test [1] was 182 nM (active) and 134 nM (active); in test [11] it was 0.708 µM (active); in [12], 5.62 µM (active).
